Reference: PubChem BioAssay AID1159580 (chemical genetic matrix, 2015)
“And” between values parts separate entries of the source, which are not always exact repeats. Equal values may be shown once. The campaign covered roughly 5,500 compounds. About 2,000 (36%) were called active. Not shown: some 18% with an inconclusive outcome. Cut-off read from the data, not from the text of the source: active = normalized growth mostly below about 0.91 (no sharp cut-off); inconclusive = no clear call, values can overlap the other calls; inactive = mostly above about 0.92. The list shows a part of the results.

Test: chemical genetic growth profiling, strain panel (AID 1159580);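 note: tested at 20 µM; growth read once vehicle control cultures reached saturation at 30 °C; 1 = growth at the plate median or of vehicle wells; lower values mean less growth of the strain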
Conditions: S. cerevisiae deletion strains, growth OD

Measured: normalized growth

NC(=O)N/N=C\c1ccc([N+](=O)[O-])o1
inactive: locus YAL021C, strain ccr4, active compounds read low 0.987 | locus YAL026C, strain drs2, active compounds read low 0.988 | locus YAL030W, strain snc1, active compounds read low 1 | locus YBL061C, strain skt5, active compounds read low 0.997 | locus YBR009C, strain hhf1, active compounds read low 0.978 | locus YBR021W, strain FUR4, active compounds read low 1.02 | locus YBR023C, strain chs3, active compounds read low 0.996 | locus YBR171W, strain sec66, active compounds read low 1.01 | locus YBR229C, strain ROT2, active compounds read low 0.997 | locus YBR231C, strain swc5, active compounds read low 0.993 | locus YBR279W, strain paf1, active compounds read low 0.995 | locus YCL011C, strain gbp2, active compounds read low 0.986 | locus YCL016C, strain dcc1, active compounds read low 0.992 | locus YCL029C, strain bik1, active compounds read low 0.99 | locus YCL061C, strain MRC1, active compounds read low 1.01 | locus YCL069W, strain vba3, active compounds read low 1 | locus YCR088W, strain abp1, active compounds read low 0.972 | locus YDL005C, strain med2, active compounds read low 0.989 | locus YDL035C, strain GPR1, active compounds read low 1.01 | locus YDL040C, strain nat1, active compounds read low 0.995 | locus YDL074C, strain BRE1, active compounds read low 1.08 | locus YDL101C, strain DUN1, active compounds read low 0.993 | locus YDL134C, strain PPH21, active compounds read low 1 | locus YDL185W, strain tfp1, active compounds read low 0.963 | locus YDL192W, strain arf1, active compounds read low 0.99 | locus YDR001C, strain nth1, active compounds read low 0.991 | locus YDR069C, strain doa4, active compounds read low 0.975 | locus YDR101C, strain arx1, active compounds read low 0.977 | locus YDR137W, strain rgp1, active compounds read low 1.04 | locus YDR159W, strain sac3, active compounds read low 0.993 | locus YDR162C, strain NBP2, active compounds read low 1.01 | locus YDR195W, strain ref2 0.967 | locus YDR297W, strain sur2, active compounds read low 0.991 | locus YDR318W, strain mcm21, active compounds read low 0.983 | locus YDR334W, strain swr1, active compounds read low 0.992 | locus YDR335W, strain msn5, active compounds read low 0.999 | locus YDR388W, active compounds read low 0.984 | locus YDR392W, strain spt3, active compounds read low 0.925 | locus YDR502C, strain sam2, active compounds read low 0.978 | locus YEL003W, strain gim4, active compounds read low 1 | locus YEL037C, strain rad23, active compounds read low 1 | locus YEL061C, strain CIN8 (second series), active compounds read low 1 | locus YEL061C, strain CIN8, active compounds read low 1.02 | locus YER015W, strain faa2, active compounds read low 0.962 | locus YER016W, strain bim1, active compounds read low 0.968 | locus YER110C, active compounds read low 0.966 | locus YER111C, strain swi4, active compounds read low 1.01 | locus YER155C, strain BEM2 (second series), active compounds read low 0.962 | locus YER155C, strain BEM2, active compounds read low 0.994 | locus YER167W, strain BCK2, active compounds read low 1 | locus YFR010W, strain ubp6, active compounds read low 0.985 | locus YGL078C, strain dbp3, active compounds read low 0.995 | locus YGL086W, strain mad1, active compounds read low 0.971 | locus YGL167C, strain pmr1, active compounds read low 0.994 | locus YGL173C, strain kem1, active compounds read low 1.01 | locus YGL227W, strain vid30, active compounds read low 1.01 | locus YGL240W, strain doc1, active compounds read low 0.952 | locus YGL248W, strain PDE1, active compounds read low 0.999 | locus YGL253W, strain hxk2, active compounds read low 1.01 | locus YGR135W, strain pre9, active compounds read low 0.989 | locus YGR229C, strain SMI1, active compounds read low 1.07 | locus YGR252W, strain gcn5, active compounds read low 0.951 | locus YHR013C, strain ard1, active compounds read low 1.01 | locus YHR027C, strain rpn1, active compounds read low 0.988 | locus YHR030C, strain SLT2, active compounds read low 0.992 and 0.97 | locus YHR079C, strain IRE1 (second series), active compounds read low 0.978 | locus YHR079C, strain IRE1, active compounds read low 0.96 | locus YHR094C, strain hxt1, active compounds read low 0.982 | locus YHR129C, strain ARP1, active compounds read low 0.999 | locus YHR142W, strain chs7, active compounds read low 1.02 | locus YHR200W, strain rpn10, active compounds read low 0.989 | locus YIL066C, strain RNR3, active compounds read low 1.01 | locus YIL073C, strain SPO22, active compounds read low 0.975 | locus YIL125W, strain kgd1, active compounds read low 0.983 | locus YIR030C, strain dcg1, active compounds read low 0.989 | locus YJL092W, strain hpr5, active compounds read low 0.997 | locus YJL095W, strain BCK1 (second series), active compounds read low 0.992 | locus YJL095W, strain BCK1, active compounds read low 0.985 and 0.968 | locus YJL115W, strain asf1, active compounds read low 1.02 | locus YJL129C, strain trk1, active compounds read low 1.05 | locus YJL134W, strain LCB3, active compounds read low 1 | locus YJL154C, strain vps35, active compounds read low 0.992 | locus YJL164C, strain tpk1, active compounds read low 0.966 | locus YJL166W, strain qcr8, active compounds read low 0.984 | locus YJL168C, strain set2, active compounds read low 0.979 | locus YJL187C, strain SWE1 (second series), active compounds read low 0.998 | locus YJL187C, strain SWE1, active compounds read low 0.996 | locus YJR043C, strain POL32, active compounds read low 0.977
